From PubChem
This is a sample that favours compounds with a hit; in the whole collection about 1.8% have one here.
Granule exo inh = lytic granule exocytosis inhibition; 360,000 compounds, 0.66% hits; TALL-104 LAMP-1 surface exposure, flow cytometry; cells stimulated with thapsigargin and PMA; inhibition, % at 10 µM;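 active means inhibition above about 55%, limit read from the data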
NPR2 activator = GC-B (human) receptor activation; P20594; HEK293-GC-B cells, CNP EC30, cGMP TR-FRET; 0% at EC30 CNP, 100% saturating CNP; activation, % at 10 µM; 370,000 compounds, 0.11% hits; AID 1920062;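 active means activation at 10 µM reaching about 35% in either raw or pattern-adjusted values, limit read from the data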
GC-A act = GC-A (human) enzyme activation. 370,000 compounds, 0.14% hits. AID 1671463. P16066. HEK293 GC-A cells, cGMP TR-FRET, EC30 ANP; 0% at EC30 ANP, 100% saturating ANP. activation, % at 10 µM; in the data active means activation above about 40%
Myeloid diff 2 = compounds promoting myeloid differentiation | 360,000 compounds, 1% hits | calls only at 10 µM | ER-HoxA9 myeloid progenitors, lysozyme-GFP differentiation, flow cytometry;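 active means normalized GFP-positive differentiation at or above the plate's own cutoff, the solvent-only control mean plus 3 SD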;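 further: cells exposed to compound for four days before flow analysis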
Myeloid diff = promotes myeloid progenitor differentiation; AID 651706; ER-HoxA9 myeloid progenitors, GFP/Mac1 double-positive flow; shares compounds with Myeloid diff 2; 2,300 compounds, 2% hits; calls only;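 active means share of green or green-and-red cells above 9 and 9% in run 1 or 4 and 3% in run 2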
GFP autofluor = counter-screen for myeloid differentiation promoters: compound fluorescence; 2,300 compounds, 7.4% hits; shares compounds with Myeloid diff 2; ER-HoxA9 myeloid progenitors, no estrogen, GFP autofluorescence flow cytometry; vehicle wells 0%, positive control 100%; fluorescence response, % (concentration not given with the values);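 active means over 5% cells positive for green fluorescent reporter, or over 2% positive for both it and APC stain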;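 further: range taken on the double positive population between DMSO and positive control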
Starred values were filed as active, the others as inactive; i = inactive; ? = inconclusive; nt = no result given; + = active, no number.

SMILES | Granule exo inh | NPR2 activator | GC-A act | Myeloid diff 2 | Myeloid diff | GFP autofluor
CC(=O)N1Cc2cnnn2-c2ccccc2C1C#N (centres undefined) | -3 | 4 | 1 | i | nt | nt
COc1ccc(CN2Cc3cnnn3-c3ccccc3C2C#N)cc1 (centres undefined) | 1 | -8 | -5 | ? | nt | nt
CN(C/N=C(\N)N[N+](=O)[O-])S(=O)(=O)c1ccccc1 | 0 | -3 | -4 | i | nt | nt
CCCCCc1nc2c(c(=O)c3ccccc3n2C)c(=O)n1C1CCCCCC1 | 4 | 5 | 8 | + | nt | nt
Cc1nn(Cc2ccccc2)c(Cl)c1C(=O)OC(C)C(=O)Nc1ccc(F)cc1Cl (centres undefined) | 2 | -2 | 3 | i | i | 1
O=C1NC2C(O)C(O)C(O)C(O)C2c2cc3c(c(O)c21)OCO3 (centres undefined) | -4 | 0 | 6 | ? | nt | nt
O=C(O)CCCc1ccc(N(CCCl)CCCl)cc1 | 2 | -5 | 7 | i | nt | nt
CCc1cc2c(cc1-c1csc(C/C(N)=N/O)n1)C(C)(C)CCC2(C)C | -3 | 3 | -6 | + | i | 2
Cc1ccc(C(=O)N/C(=C\Cl)P(=O)(c2ccccc2)c2ccccc2)cc1 | -2 | 10 | -4 | i | nt | nt
CC(N)Cc1c[nH]c2c1ccc1ccccc12 (centres undefined) | -5 | 1 | -2 | i | i | 1
CCCN(CC#CCOc1ccc(OC)cc1)CCC | 1 | 1 | 1 | i | nt | nt
CCCCCc1nc2ccccc2c(=O)n1-c1ccccc1[N+](=O)[O-] | 3 | -7 | -21 | i | nt | nt
COC(=O)NC(=C(Cl)Cl)P(=O)(c1ccccc1)c1ccccc1 | 21 | -1 | 2 | + | i | 0
O=C1NC(=S)NC(=O)C1=Cc1ccc(Br)s1 | 72* | 34 | 32 | i | nt | nt
CCC(=NC(C)c1ccccc1)c1c(O)[nH]c(=O)[nH]c1=O (centres undefined) | 4 | 6 | 4 | + | i | 1
CCN(CC)CCCN=Cc1c(O)n(-c2cccc(C)c2C)c(=O)[nH]c1=O | 0 | 4 | 3 | + | i | 0
CCOC(=O)[C@]12Cc3cc(OC)ccc3[C@H]1N(C)C(=O)c1ccccc12 | 0 | -8 | -7 | i | nt | nt
NCC1(c2ccc3c(c2)OCCO3)CCCC1 | -2 | -1 | -2 | i | nt | nt
COc1cc2c(cc1O)[C@@H]1Cc3ccc(OC)c(O)c3CN1CC2 | 3 | -9 | -6 | i | nt | nt
CCC(C)C1NC(=O)C(C(C)=O)=C1O (centres undefined) | -5 | 5 | 2 | i | nt | nt
c1ccc(Cc2cnc(N3CCNCC3)nc2)cc1 | nt | 3 | -3 | nt | nt | nt
Cc1cc(NC(=O)COC(=O)c2c(C)nn(Cc3ccccc3)c2Cl)no1 | 3 | 3 | -3 | i | + | 0
CCOC(=O)C1=C(C)c2ccccc2OC1(C(=O)OCC)c1ccccc1 (centres undefined) | -5 | -8 | -10 | i | i | 0
Cc1cc2c(C(F)(F)F)cc(=O)oc2c2c1NCCC2 | 11 | 8 | 9 | i | nt | nt
Cc1[nH]c2ccccc2c1C(=O)C(=O)N1CCC2(CC1)OCCO2 | -3 | 1 | -9 | i | nt | nt
SMILES | Granule exo inh | NPR2 activator | GC-A act | Myeloid diff 2 | Myeloid diff | GFP autofluor
CCC(=O)c1cn(Cc2ccccc2)c2ccccc12 | 1 | 0 | 14 | i | nt | nt
O=c1[nH]c(=S)n(C2CC2)c(O)c1/C=N/Nc1ccccc1 | 7 | -1 | 0 | i | nt | nt
C[C@H](NC(=O)OCc1ccccc1)[P+](=O)O | nt | 4 | -2 | nt | nt | nt
O=C1NC(=O)N(Cc2ccccc2Cl)C(=O)/C1=C/N1CCOCC1 | 3 | 4 | 5 | i | i | 1
CCOC(=O)C1SC2(C(F)(F)F)CC1(O)c1c(C)cc(C)nc1O2 (centres undefined) | -1 | -3 | 0 | + | i | 0
O=[N+]([O-])c1ccc(N2CCCCCC2)c2nonc12 | 2 | 0 | -2 | i | nt | nt
COC1CCC(OC2CC(C3(C)CCC4(CC(O)C(C)C(C(C)/C=C(\C)C(=O)C(C)CC(C)C(=O)O)O4)O3)OC3(OC(C4OC(O)(CO)C(C)CC4C)CC3C)C2C)OC1C (centres undefined) | 78* | -5 | 5 | nt | nt | nt
CCc1nc2ccccc2c(=O)n1-c1ccccc1OC | -1 | 2 | -4 | i | nt | nt
Cc1ccc(N2C(=O)NC(=O)/C(=C/C=C/c3ccco3)C2=O)cc1 | 46 | 3 | 16 | i | nt | nt
CCN(CC)C(=O)c1ccc(NC(=O)c2cc(S(=O)(=O)N3CCCCCC3)ccc2OC)cc1 | 11 | 3 | 2 | i | nt | nt
C=CCn1c(O)c(C=NCCCn2ccnc2)c(=O)[nH]c1=O | 2 | 4 | 1 | i | nt | nt
CCCNC(=O)N1[C@H]2CC[C@@H]1C(C(=O)OC)=C(c1ccc(Cl)c(C(F)(F)F)c1)C2 | 5 | -2 | -1 | i | i | 1
C[C@]12CCC(=O)C=C1CCC1C2CC[C@@]2(C)C1CC[C@@]2(O)CC#N (some centres undefined) | 1 | nt | nt | + | i | 0
CCOP(=S)(OCC)c1ccc(N(C)C)cc1 | 0 | -3 | -1 | + | i | 0
CCOC(=O)c1c(C)n(COCCO)c2ccc(O)cc12 | 2 | 6 | 0 | i | i | 0
Cc1ccc(N2C(=O)NC(=O)/C(=C/c3cnn(-c4ccc(C)cc4)c3)C2=O)cc1 | 46 | 10 | 57* | i | nt | nt
O=P(CN1CCN(c2ccccc2)CC1)(N1CCCCC1)N1CCCCC1 | -6 | 6 | 4 | + | i | 0
CN(CCOc1ccc(C=C2C(=O)NC(=O)NC2=O)cc1)c1ccccn1 | -3 | -2 | 1 | i | i | 0
COC(=O)C1=CO[C@@H](C)[C@@H]2CN3CC[C@]4(C(=O)Nc5ccccc54)[C@@H]3C[C@H]12 | -10 | -3 | 2 | i | nt | nt
CCN(CC)C(=O)c1ccc(NC(=O)c2cccc(S(=O)(=O)N3CCN(Cc4ccccc4)CC3)c2)cc1 | 4 | 0 | 3 | i | i | 1
O=C1NC(=O)N(Cc2cccs2)C(=O)/C1=C/c1ccc(N2CCOCC2)cc1 | -1 | 3 | 21 | nt | nt | nt
COc1ccc(C2CN(C)CC2C(=O)c2ccc(C)cc2)cc1Cl (centres undefined) | 11 | -13 | -25 | i | nt | nt
O=c1c2ccccc2nc(/C=C/c2ccc(O)c(O)c2)n1-c1ccccc1 | 2 | 28 | -1 | i | i | 0
O=c1[nH]c(=S)n(C2CC2)c(O)c1/C=N/Nc1cccc2ccccc12 | 3 | -10 | -6 | i | i | 2
